IP6K1 inhibitor: IP6K1 kinase inhibition; AID 1645851; IP6K1 kinase, ADP-Glo luminescence, 2 h; stronger effect = lower value; hit rate 0.81% among 140,000; Q92551; activity change, % (series mostly up to about 58 µM); in the data active means activity change below about -25%; further: on the % scale 0 is the no-effect control and ±100 the full control effect
Target sequence (Q92551 whole entry, looked up): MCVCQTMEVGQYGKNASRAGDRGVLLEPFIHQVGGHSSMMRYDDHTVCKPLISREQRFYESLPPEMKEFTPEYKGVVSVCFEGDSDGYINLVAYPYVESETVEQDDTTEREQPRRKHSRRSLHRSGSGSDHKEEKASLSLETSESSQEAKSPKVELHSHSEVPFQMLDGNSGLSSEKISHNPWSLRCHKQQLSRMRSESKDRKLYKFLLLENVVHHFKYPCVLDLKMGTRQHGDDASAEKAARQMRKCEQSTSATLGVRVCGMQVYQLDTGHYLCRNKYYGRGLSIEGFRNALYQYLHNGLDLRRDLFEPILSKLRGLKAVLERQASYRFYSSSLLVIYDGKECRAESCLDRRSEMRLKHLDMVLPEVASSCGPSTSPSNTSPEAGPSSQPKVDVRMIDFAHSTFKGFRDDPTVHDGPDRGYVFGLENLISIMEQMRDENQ
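ADP-Glo luminescence measures ADP made by human IP6K1 during a 2 h RT reaction with ATP/IP6 (mix at 1.3 mM/130 uM); top library doses 57.5 and 19.1 uM final.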
HEK293 viab: counter-screen for SNCA expression inhibitors: cell viability | HEK-293-SNCA-luc viability, GF-AFC fluorescence, 24 h | Potency, µM (series often up to 57.1 µM), for the others: top-dose activity change, negative = cytotoxicity, most hits filed as cytotoxic | hit rate 0.12% among 150,000 | AID 1671193;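 further: potency means the concentration at half of the fitted maximal effect; 0% = DMSO-treated cells and -100% = medium-only wells without cells; nearly all actives have a fitted effect of over 30% in size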
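Cytotoxicity counterscreen: after 24 h compound treatment of genome-edited SNCA-luciferase HEK-293 cells, live-cell protease substrate GF-AFC read by fluorescence after 30 min; activity scaled between DMSO (0%) and medium-only (-100%), curves Hill-fitted.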
KDM5B inh: KDM5B demethylase inhibition; Q9UGL1; KDM5B demethylase, FDH-coupled NADH fluorescence (FDH is formaldehyde dehydrogenase); Potency, µM (top dose mostly 57.7 µM), actives largely listed as inhibitors; hit rate 2.6% among 220,000; AID 1347165; further: potency means the concentration at half of the fitted maximal effect; 0% is about no effect; nearly all actives have a fitted effect of over 70% in size
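KDM5BΔAP (200 nM final) in 50 mM HEPES pH 7.5, 0.01% Tween-20 was preincubated 10 min at RT with compound over a concentration range. Substrate mix (H3K4me3 12.5 µM, α-KG 25 µM, Fe²⁺, ascorbate, NAD⁺, FDH) was added, and NADH fluorescence change over 30 min gave dose-response curves.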
SNCA expr inh: inhibitors of alpha-synuclein (SNCA) gene expression. HEK-293 SNCA-luciferase knock-in, luminescence, 24 h. hit rate 0.17% among 140,000. Potency, µM (titrated, usually from 57.2 µM), for the others: at the top dose activity change, negative = inhibition, hits mostly inhibitors;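 further: potency means the concentration at half of the fitted maximal effect; plate controls were DMSO cells for no effect and cell-free wells for full effect; nearly all actives have a fitted effect of over 45% in size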
* marks the source's active call; other numbers are inactive results; ! = not active in a repeat; [ ] = dose if it differs, or a comment. Sampled rows, rich in hits. Any-hit rate of the full collection: about 2.8%. Unless noted, the call rests on the fitted dose curve; in most records, active means well fitted curve in the direction sought with a large enough effect; inconclusive means small, poorly fitted or top-dose-only effect, or another doubt; inactive means no such curve, though single readings can be large; an effect the other way counts as inactive or inconclusive.

What do the screens show for `COC1CCN(C(=O)Cc2c[nH]c3ncc(-c4ccccc4)cc23)CC1`?
IP6K1 inhibitor: -11; HEK293 viab: -11%[87.6 µM]; KDM5B inh: 40µM*; SNCA expr inh: -22%[87.6 µM]

What do the screens show for `CC(=O)c1ccc(N2CCN(c3ccc(NC(=O)c4ccc(F)cc4)cc3C(=O)O)CC2)cc1`?
IP6K1 inhibitor: 0; HEK293 viab: 5%; KDM5B inh: inactive; SNCA expr inh: 8%

How did CC(OC(=O)c1ccoc1)C(=O)C12CC3CC(CC(C3)C1)C2 (configuration not stated) do in these assays?
KDM5B inh: inactive

How did O=C(Cc1ccc2c(c1)OCO2)N1CCNc2cnc(Nc3cccc(C(F)(F)F)c3)nc2C1 do in these assays?
IP6K1 inhibitor: -9; HEK293 viab: -5%; KDM5B inh: 14µM*; SNCA expr inh: inconclusive

How did CC(C)c1cc(C(=O)N[C@@H]2COCC[C@@H]2Oc2cccc(F)c2)nc(N)n1 do in these assays?
IP6K1 inhibitor: -2; HEK293 viab: 13%; KDM5B inh: 28µM*; SNCA expr inh: 0%

Results for COc1cc(C(=O)NCc2nc3ccccc3n2C)cc(OC)c1OC ?
KDM5B inh: inactive

How did O=C(c1nc(-c2ccsc2)c2ccccn12)N1CCN(c2ncccn2)CC1 do in these assays?
IP6K1 inhibitor: -4; HEK293 viab: 2%; KDM5B inh: 25µM*; SNCA expr inh: -20%

Results for O=C1CC2(CCN(CC3CC3)CC2)Oc2cc(Cl)ccc21 ?
IP6K1 inhibitor: 0; HEK293 viab: -6%[87.6 µM]; KDM5B inh: inconclusive; SNCA expr inh: 60%[87.6 µM]

Results for c1cnc2nc(-c3c[nH]c4ccccc34)[nH]c2c1 ?
IP6K1 inhibitor: 0; HEK293 viab: -23%[87.6 µM]; KDM5B inh: 35µM*!; SNCA expr inh: 184%[87.6 µM]

Results for CN1CCN(c2ccc(NC(=O)c3cc(F)cc(F)c3)nc2)CC1 ?
KDM5B inh: inactive

Results for CCCc1noc(-c2cccn3c(CNC(=O)C4CCC4)nnc23)n1 ?
IP6K1 inhibitor: 3; HEK293 viab: -3%; KDM5B inh: 28µM*; SNCA expr inh: 13%

How did O=C(NCc1nnc2c(-c3nc(C4CC4)no3)cccn12)c1cc(F)ccc1F do in these assays?
IP6K1 inhibitor: 17; HEK293 viab: 10%; KDM5B inh: 28µM*; SNCA expr inh: -6%

Results for COc1ccc(-c2nnc3ccc(NCCc4ccccn4)nn23)nc1 ?
IP6K1 inhibitor: -10; HEK293 viab: 1%[87.6 µM]; KDM5B inh: 40µM*; SNCA expr inh: 0%[87.6 µM]

How did O=C(CCS(=O)(=O)c1cc(Br)cc2c1N(C(=O)C1CC1)CC2)N1CCN(c2cccc(C(F)(F)F)c2)CC1 do in these assays?
IP6K1 inhibitor: -6; HEK293 viab: 18%; KDM5B inh: inconclusive; SNCA expr inh: -12%

Results for COc1ccccc1C(=O)Nc1cc(-c2ccccn2)nn1-c1ccccc1 ?
IP6K1 inhibitor: -7; HEK293 viab: -5%; SNCA expr inh: -5%

How did N#Cc1cccc(-c2cn3c(n2)N(C(=O)c2cnccn2)CCC3)c1 do in these assays?
IP6K1 inhibitor: 8; HEK293 viab: 1%; KDM5B inh: inconclusive; SNCA expr inh: 37%

How did CCc1cccc(NC(=O)Cn2c(=O)n(Cc3ccccc3)c(=O)c3c(C)c(C(=O)N(C)C)sc32)c1 do in these assays?
IP6K1 inhibitor: -13; HEK293 viab: -13%; KDM5B inh: inactive; SNCA expr inh: 13µM*

Results for Cc1ccc(CN2CCc3nc(N4CCN(c5ncccn5)CC4)ncc3C2)cc1 ?
IP6K1 inhibitor: -15; HEK293 viab: -10%; KDM5B inh: inconclusive; SNCA expr inh: 14%

What do the screens show for `COc1ccccc1-c1ccc(C(=O)N2CCC(C(=O)NCc3cccs3)CC2)cc1`?
IP6K1 inhibitor: 0; HEK293 viab: -11%[12.5 µM]; SNCA expr inh: 5%

What do the screens show for `O=C(c1ccc(-n2cccc2)cc1)N1CCN(S(=O)(=O)c2cc(C(F)(F)F)ccc2Cl)CC1`?
KDM5B inh: inactive

Results for O=C(NCCc1ccccc1)C1CCN(c2nc3ccccc3nc2C(F)(F)F)CC1 ?
IP6K1 inhibitor: -1; HEK293 viab: 7%; KDM5B inh: inactive; SNCA expr inh: 2%

What do the screens show for `O=C(NC1CCCCC1)c1ccc2c(c1)sc1nc(-c3ccc(F)cc3)cn12`?
IP6K1 inhibitor: 13; HEK293 viab: -9%; KDM5B inh: inactive; SNCA expr inh: 20%

How did CSc1ccc(C(C)NC(=O)c2ccc(F)cc2)cc1 (configuration not stated) do in these assays?
KDM5B inh: inactive

What do the screens show for `CN(Cc1cccn1C)C(=O)c1ccccc1`?
IP6K1 inhibitor: -3; HEK293 viab: 8%[87.6 µM]; KDM5B inh: inactive; SNCA expr inh: 11%[87.6 µM]

What do the screens show for `CCc1ccc([S+](=O)([O-])c2nnn3c2nc(NCc2ccncc2)c2ccccc23)cc1`?
IP6K1 inhibitor: 22; HEK293 viab: -27%; KDM5B inh: 50µM*; SNCA expr inh: 17%

Results for CCCNC(=O)Cc1csc2nc(C)c(-c3cc(C)n(-c4ccc(C(C)C)cc4)n3)c(=O)n12 ?
IP6K1 inhibitor: 6; HEK293 viab: 7%; KDM5B inh: 28µM*; SNCA expr inh: -15%

What do the screens show for `COc1cccc(CCC(=O)NC(C)C(=O)N2CCN(c3ccccn3)CC2)c1` (configuration not stated)?
IP6K1 inhibitor: 2; HEK293 viab: -10%; KDM5B inh: 22µM*; SNCA expr inh: -8%

Results for COc1ccccc1-n1nnnc1SCc1nc2ccccc2[nH]1 ?
KDM5B inh: inactive

Results for CC(C)(C)CC(=O)N1CCN(c2nc(-c3ccccc3)nc3c2CCC3)CC1 ?
IP6K1 inhibitor: 9; HEK293 viab: -19%; KDM5B inh: inactive; SNCA expr inh: inconclusive

How did O=C(N[C@@H]1CN(c2ncccn2)C[C@H]1CO)c1ccc(F)cc1 do in these assays?
IP6K1 inhibitor: 3; HEK293 viab: 4%; KDM5B inh: inconclusive; SNCA expr inh: -8%

Results for COc1ccc(-c2cc3c(=O)n(CCNC(=O)Cc4ccsc4)ccn3n2)cc1 ?
IP6K1 inhibitor: -7; HEK293 viab: inconclusive; KDM5B inh: 28µM*; SNCA expr inh: -20%

What do the screens show for `CCCOc1nccnc1NC1CCN(C(=O)C2CCCO2)CC1` (configuration not stated)?
IP6K1 inhibitor: 4; HEK293 viab: 10%; KDM5B inh: 25µM*; SNCA expr inh: 14%

How did CCCS(=O)(=O)N1CC[C@@H](CC(=O)O)[C@@H](CC2=NCCc3cc(OC)ccc32)C1 do in these assays?
IP6K1 inhibitor: -2; HEK293 viab: 0%[87.6 µM]; KDM5B inh: 32µM*; SNCA expr inh: -2%[87.6 µM]

What do the screens show for `CCCCc1nn(CC(=O)NC[C@H]2CCc3ccccc3O2)c(=O)n1CC`?
IP6K1 inhibitor: 12; HEK293 viab: 1%; KDM5B inh: inactive; SNCA expr inh: -5%

What do the screens show for `O=S(=O)(c1ccc(F)cc1)N1CCOC[C@H](Oc2ccc(C(F)(F)F)cn2)C1`?
IP6K1 inhibitor: -1; HEK293 viab: 2%[87.6 µM]; KDM5B inh: inactive; SNCA expr inh: -18%[87.6 µM]

Screening data as filed in PubChem.
